Screens as filed in PubChem BioAssay.
Sampled rows, rich in hits. Any-hit rate of the full collection: about 7.4%.
FLuc counter: qHTS profiling assay for firefly luciferase inhibitor/activator using purifed enzyme and Km concentrations of substrates (counterscreen for miR-21 project) | purified FLuc, Km substrates, luminescence inhibition | 6.9% of 360,000 active | AID 588342, 2011 | Potency, µM (top dose mostly 57.5 µM), for the others: at the top dose activity change, negative = inhibition, hits mostly inhibitors;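 note: plate controls were vehicle for no effect and reference inhibitor for full effect; nearly all actives have a fitted effect of over 55% in size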
Target sequence (P08659 whole entry, looked up): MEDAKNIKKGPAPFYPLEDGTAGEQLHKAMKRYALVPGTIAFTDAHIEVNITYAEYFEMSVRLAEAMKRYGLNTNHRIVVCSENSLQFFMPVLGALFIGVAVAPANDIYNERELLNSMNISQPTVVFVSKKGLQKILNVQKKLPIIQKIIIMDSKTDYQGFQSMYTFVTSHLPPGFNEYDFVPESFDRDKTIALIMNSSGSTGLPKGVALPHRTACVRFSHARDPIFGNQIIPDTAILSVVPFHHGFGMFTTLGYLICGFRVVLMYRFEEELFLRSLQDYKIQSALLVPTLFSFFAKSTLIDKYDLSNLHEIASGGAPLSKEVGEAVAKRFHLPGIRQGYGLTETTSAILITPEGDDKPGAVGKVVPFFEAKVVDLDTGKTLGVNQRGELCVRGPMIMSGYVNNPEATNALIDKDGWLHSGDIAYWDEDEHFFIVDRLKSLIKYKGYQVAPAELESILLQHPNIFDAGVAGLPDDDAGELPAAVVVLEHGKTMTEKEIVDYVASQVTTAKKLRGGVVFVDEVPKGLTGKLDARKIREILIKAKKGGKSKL
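Biochemical qHTS of compounds, final roughly 60 µM downward over six points, against 10 nM purified firefly luciferase using Km concentrations of substrates (10 uM D-luciferin, 10 uM ATP) in Tris acetate pH 7.5 buffer; luminescence output.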
ELG1 genotox: qHTS screen for small molecules that induce genotoxicity in human embryonic kidney (HEK293T) cells expressing luciferase-tagged ELG1. HEK293T ELG1-luciferase reporter, luminescence, 16 h. Potency, µM (highest dose often 46 µM), for inactives: at the highest dose activity change, positive = activation, most hits filed as activators. AID 504466, 2011. 1.3% of 330,000 active; note: % of control where 0% means no effect; nearly all actives have a fitted effect of over 60% in size
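Luminescence read-out: rising ELG1-luciferase signal, reflecting elevated ELG1 protein under genetic stress, flags genotoxic compounds. Cells were treated for 16 hr at 37 °C before ONE-Glo detection.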
Rab9 prom act: qHTS Assay for Rab9 Promoter Activators | Huh7 Rab9 promoter-luciferase reporter, luminescence, 24 h | Potency, µM (doses to about 9.22 µM), for inactives: at the top dose activation, negative = inhibition, most hits filed as activators | 2.8% of 320,000 active | AID 485297, 2010; note: % of control where 0% means no effect; nearly all actives have a fitted effect of over 60% in size
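Cells were plated at 1500 per well in reduced-serum medium with 10% FBS and left 2 h. Compound in DMSO was then added for 24 h at 37 °C. Reporter signal was read by luminescence after 10 min with luciferase detection reagent.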
SMN2 splice up: qHTS Assay for Enhancers of SMN2 Splice Variant Expression; 2.8% of 210,000 active; Potency, µM (series often up to 46.1 µM), for the others: at the highest dose activity change, positive = activation, hits mostly activators; HEK293 SMN2-luciferase splicing reporter, luminescence, 30-36 h; AID 1458, 2008; note: % of control where 0% means no effect; nearly all actives have a fitted effect of over 55% in size
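HEK293 cells carry an SMN2 […]–luciferase reporter in which exon 7 inclusion puts luciferase in frame. Cells were plated 10-12 h before compound addition, then incubated 30-36 h at 37C. ONE-Glo luminescence was read; sodium butyrate at 4.5 mM final served as control.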
KinaseGlo FLuc: Counterscreen for Luciferase (Kinase-Glo TM) Inhibition; Luciferin 4-monooxygenase (Photuris pensylvanica), Q27757; Kinase-Glo luciferase, ATP luminescence, 8 min; Potency, µM (titrated, usually from 38.3 µM), without a hit: at the top dose activity change, negative = inhibition, usual class: inhibitors; 0.28% of 200,000 active; note: % is set by controls: 0 for no effect and ±100 for the full control effect; nearly all actives have a fitted effect of over 60% in size
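Compound is pinned into ATP-containing buffer (10 uM ATP, imidazole pH 7.2, 7 mM MgCl2). Kinase-Glo luciferase reagent is then added. Light output is recorded following an 8-min room-temperature incubation.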
NPC1 promoter act: qHTS Assay for NPC1 Promoter Activators. Huh7 NPC1 promoter luciferase reporter, 24 h. Potency, µM (series often up to 9.22 µM), for inactives: at the top dose activation, actives largely listed as activators. 2.4% of 320,000 active; note: % of control where 0% means no effect; nearly all actives have a fitted effect of over 60% in size
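Compounds in DMSO were transferred onto Huh7 NPC1-luciferase reporter cells pre-incubated 2 h; after 24 h at 37 °C, Amplite reagent was dispensed and luminescence recorded 10 min later.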
* hit, by the source's call; ? = inconclusive; · = not tested or not shown; [ ] = dose if it differs, or a comment. Calls come from the whole dose curve; as a rule, active = well fitted curve in the direction sought with a large enough effect; inconclusive = small, poorly fitted or top-dose-only effect, or another doubt; inactive = no such curve, though single readings can be large; an effect the other way counts as inactive or inconclusive. Potency is the fitted concentration of half-maximal effect.

SMILES	FLuc counter	ELG1 genotox	Rab9 prom act	SMN2 splice up	KinaseGlo FLuc	NPC1 promoter act
Cc1cccnc1NC(=O)C1CC(=O)N(c2ccc3c(c2)OCCO3)C1 (configuration not stated)	-3%	1%	-2%	·	·	-1%
COc1ccccc1Cc1nc(-c2ccncc2)no1	-12%	0%	1%	·	-4%	-3%
COc1ccc(-c2ccc(SCC(=O)NC3CCCC3)nn2)cc1OC	15µM*	18%	3%	·	·	11%
Cc1ccccc1C(=O)Nc1cccc(NC(=O)c2ccccc2[N+](=O)[O-])c1	?	3%	11%	·	·	-3%
CCC(=O)Nc1ccc(NC(=O)Cc2ccccc2)cn1	3%	2%	0%	4%	3%	-1%
O=C(c1cccs1)N1CCn2c1nc1ccccc12	?	?	4µM*	13µM*	?	2.8µM*
Cc1c(Br)c(C(=O)N2CCc3ccccc32)nn1C	21µM*	?	?	?	-10%	30%
CCOC(=O)c1cc(-c2ccccc2)n(CC(=O)NC2CCC(C)CC2)c1C (configuration not stated)	-2%	·	·	·	·	·
Cn1nnnc1SCCCNCc1ccccc1OCc1ccc(Cl)cc1	-2%	·	·	·	·	·
Cc1cc(C2=NNC(=NC3CC3)SC2)c(C)n1Cc1ccco1	0.12µM*	18%	-50%	-70%	?	-34%
Cc1cccc(-c2nc3scc(CCNS(=O)(=O)c4ccc(Oc5ccccc5)cc4)n3n2)c1	-1%	·	·	·	·	·
COC(=O)c1ccc(NC(=O)CN2C(=O)CSC2=O)cc1	?	0%	1%	8%	2%	2%
Cc1cc(C(=O)N/N=C/C=C/c2ccccc2)c(C)o1	?	2%	0%	-6%	-1%	1%
CCOc1ccc(-c2n[nH]c(=S)o2)cc1	11µM*	16%	20%	17%	8%	-4%
Cc1cccc(Nc2nnc(SCC(=O)c3ccc(O)cc3O)s2)c1	9.5µM*	?	5%	·	·	-2%
CC(C)c1ccc(-c2nnn(CC(=O)N3CCCCC3)n2)cc1	?	4%	17%	·	·	16%
COc1ccccc1-c1nc(-c2ccc(Br)o2)no1	1.9µM*	?	0.89µM*	?	?	3.5µM*
CNC(=O)C1CCC(Cn2c(=O)c3sccc3n(CC(=O)N3CCC(C)CC3)c2=O)CC1 (configuration not stated)	-1%	·	·	·	·	·
Cc1ccc2nc(Cl)c3cc(C(=O)NC4CCC(C)CC4)sc3c2c1 (configuration not stated)	-7%	·	·	-5%	·	·
N#CC1CC(c2ccccc2)Nc2cc(Cl)ccc2N1 (configuration not stated)	11µM*	15%	26%	·	·	15%
O=C(c1cc2ccccc2o1)c1cccs1	11µM*	16%	2.8µM*	?	-3%	3.5µM*
Cn1c(Cl)c(C(=O)Nc2ccc(Cl)cc2)c2ccccc21	6µM*	3%	16%	20%	-4%	?
CCCN1C(=O)CC(c2ccco2)Sc2ccccc21 (configuration not stated)	0%	8%	-6%	3%	3%	-2%
COC(=O)[C@H](Cc1ccccc1)NC(=O)c1ccc2ccccc2n1	6.7µM*	3%	2%	·	·	0%
COc1ccccc1C(=O)Nc1ccc2nc(N3CCC(C)CC3)cc(C)c2c1	0%	·	·	-114%	·	·
SMILES	FLuc counter	ELG1 genotox	Rab9 prom act	SMN2 splice up	KinaseGlo FLuc	NPC1 promoter act
Oc1oc(-c2ccco2)nc1C=Nc1cccc(Cl)c1	15µM*	-4%	-7%	-16%	-2%	0%
Nc1[nH]n(-c2ccccc2)c(=O)c1N=Nc1ccc2ncsc2c1	19µM*	0%	22%	·	·	20%
Cc1nc(N2CCOCC2)c2c(C(=O)NCCc3ccccc3)c(C)oc2n1	-10%	·	·	·	·	·
Cc1cc(=O)[nH]c(SCC(=O)Nc2ncc(S(=O)(=O)c3ccc([N+](=O)[O-])cc3)s2)n1	?	0%	-3%	·	·	-1%
O=C(CCc1nnc(-c2ccc3c(c2)OCO3)o1)N1CCC(c2ccc(F)cc2)C1 (configuration not stated)	19µM*	?	?	·	-4%	14%
O=C(Nc1ccc2c(c1)OCCO2)c1ccc(Cl)c([N+](=O)[O-])c1	?	?	-1%	18µM*	-3%	-3%
COc1ccc(-c2cn3nc4c(nc3n2)CCCC4)cc1	0.54µM*	?	0.35µM*	?	-26%	0.45µM*
Cc1nc(NC(=O)c2ccc3c(c2)OCO3)ccc1Br	9.5µM*	?	3.5µM*	11µM*	-25%	3.2µM*
COc1ccc(-c2nc(-c3cccc(C)c3)no2)cc1OC	4.3µM*	?	4.5µM*	13µM*	0%	0.79µM*
Cc1ccc(/C=N/NC(=O)c2ccoc2C)o1	?	16%	?	?	?	29%
COc1ccccc1NC(=O)Cn1c(=O)n(-c2ccc(C)cc2)c(=O)c2ccc(C(=O)NCc3ccco3)cc21	-3%	·	·	-24%	·	·
Cc1ccc(N=c2oc3cc(O)ccc3cc2C(N)=O)cc1	19µM*	-2%	4.5µM*	·	·	?
Cc1cc(C)cc(NS(=O)(=O)c2ccc(N3CCCCS3(=O)=O)cc2)c1	-10%	·	·	·	·	·
Cc1occc1C(=O)Nc1ccc2ccccc2c1	3.4µM*	?	2.5µM*	11µM*	-28%	1.4µM*
COc1cccc(N=c2oc3ccccc3cc2-c2nc3ccccc3[nH]2)c1	9.5µM*	?	1.6µM*	16µM*	3%	3.2µM*
Cc1nn(C)c(C)c1NC(=O)c1ccccc1NC(=O)Nc1ccccc1	17µM*	-1%	1%	·	·	-2%
Cc1cnc(NC(=O)c2ccc(OCC3CCCO3)cc2)s1 (configuration not stated)	0.76µM*	?	0.13µM*	2.2µM*	-5%	0.5µM*
CCOC(=O)CSc1nc2ccc(N)cc2s1	19µM*	8%	0%	4%	1%	-2%
Cn1cc(-c2cc3n(n2)CCC(=O)N3CC(=O)NCc2ccccc2)c2ccccc21	-14%	·	·	·	·	·
O=C(Nc1cccc(C(F)(F)F)c1)c1cc(CN2CCOCC2)on1	-6%	·	·	·	·	·
